From PubChem
hgDAF-12 ag: agonists of H. glycines DAF-12 nuclear receptor; AID 687014; activation, % at 6.8 µM; HEK293 GAL4-hgDAF12 UAS-luciferase reporter, agonist luminescence; normalized to butyrate control; hit rate 1.8% among 370,000;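 active means activation above a cutoff set at the mean of all screened compounds plus 3 SD, cut at about 10% in these data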
ssDAF12 agonist: S. stercoralis DAF-12 activation, primary screen. HEK293 ssDAF-12/GRIP1 lit1-tk-luc reporter, luminescence; % of 3 µM dafachronic acid response. activation, % at 6.8 µM. hit rate 1% among 370,000. AID 652126;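 active means activation above the mean over all tested compounds plus 3 SD, cut at about 0.9% in these data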
SMARCA2 activ: increases SMARCA2 function in MMTV reporter cells | activation, % at 9.1 µM | AID 652017 | hit rate 1% among 370,000 | MG213 cells, MMTV-luciferase reporter, dexamethasone, overnight; in the data active means activation above about 7.8%
DAX1 inh-1: inhibitors of DAX1 repression of SF-1 activated StAR promoter; HEK293T StAR-luciferase reporter, SF-1/DAX-1 repression relief; inhibition, % at 6.8 µM; hit rate 1.1% among 370,000; AID 652010;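 active means inhibition above the mean over all tested compounds plus 3 SD, cut at about 3.6% in these data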;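 further: higher inhibition means more luminescence from relief of DAX-1 repression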
DAX1 inh-2: NR0B1 (DAX1) inhibition; P51843; hit rate 0.99% among 340,000; HEK293 Gal4-DAX1 luciferase reporter, luminescence; inhibition, % at 6.75 µM;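 active means inhibition above the mean over all tested compounds plus 3 SD, cut at about 4.2% in these data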;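 further: inhibition shows as a rise in luminescence from relieved DAX1 repression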
Target sequence (P51843 207-470 limits assumed): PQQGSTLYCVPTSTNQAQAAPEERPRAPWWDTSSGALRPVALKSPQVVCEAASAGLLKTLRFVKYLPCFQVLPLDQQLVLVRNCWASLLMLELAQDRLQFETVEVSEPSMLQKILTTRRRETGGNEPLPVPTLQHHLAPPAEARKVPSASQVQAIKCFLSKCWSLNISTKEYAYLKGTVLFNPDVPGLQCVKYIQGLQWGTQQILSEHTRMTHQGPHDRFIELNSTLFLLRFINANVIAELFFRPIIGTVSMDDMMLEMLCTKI
hcDAF12 agonist: H. contortus DAF-12 activation, primary screen. HEK293 hcDAF-12 lit1-tk-luc reporter, luminescence; 0% DMSO, 100% Δ7-dafachronic acid. activation, % at 6.8 µM. hit rate 1.4% among 370,000. AID 652067;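 active means activation above the mean of all tested compounds plus 3 SD, cut at about 5.5% in these data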
LXR ag: counter-screen for hcDAF-12 agonists: agonists of human LXR-beta; shares compounds with hcDAF12 agonist; HEK293 Gal4-LXR tk-luc reporter, luminescence, 24 h; normalized: DMSO 0%, positive control 100%; activation, % at 6.8 µM; 3,400 tested, under 10 active; AID 743027;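 active means mean percent activation of the reporter above a cutoff set as the average over tested compounds plus their standard deviation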
Target sequence (P55055 whole entry, looked up, the tested form may be a part): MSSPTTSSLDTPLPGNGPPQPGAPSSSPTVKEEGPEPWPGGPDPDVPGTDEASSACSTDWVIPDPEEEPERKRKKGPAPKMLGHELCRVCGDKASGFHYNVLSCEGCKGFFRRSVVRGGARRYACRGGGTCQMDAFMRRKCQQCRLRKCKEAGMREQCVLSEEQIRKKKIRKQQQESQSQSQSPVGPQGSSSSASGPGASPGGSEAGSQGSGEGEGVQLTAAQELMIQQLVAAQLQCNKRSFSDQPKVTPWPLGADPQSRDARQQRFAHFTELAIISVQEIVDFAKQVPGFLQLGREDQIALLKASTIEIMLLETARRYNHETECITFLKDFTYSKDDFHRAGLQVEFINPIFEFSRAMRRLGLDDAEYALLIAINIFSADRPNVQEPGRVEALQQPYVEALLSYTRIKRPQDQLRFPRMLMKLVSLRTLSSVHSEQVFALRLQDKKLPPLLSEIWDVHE
hcDAF12 ag: hcDAF-12 agonism, confirmation assay; activation, % at 6.8 µM; HEK293 hcDAF-12 lit1-tk-luc reporter, luminescence; % of Δ7-dafachronic acid response; AID 743032; shares compounds with hcDAF12 agonist; hit rate 61% among 3,400;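 active means mean activation across triplicate tests above the threshold derived from the earlier primary screen, cut at about 5.5% in these data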
hgDAF12 conf: confirmation of H. glycines DAF-12 agonists; hit rate 80% among 3,300; shares compounds with hgDAF-12 ag; activation, % at 6.8 µM; HEK293 GAL4-hgDAF12 luciferase reporter, agonist mode; percent of butyrate response; AID 743050;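 active means mean activation over triplicate wells above the hit cutoff derived from the earlier primary screen, cut at about 11% in these data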
LXRb DAF12 ctr: counter-screen for DAF-12 agonists: agonists of human LXR-beta. shares compounds with hgDAF-12 ag. HEK293 Gal4-LXR luciferase reporter, 24 h. activation, % at 6.8 µM. 3,300 tested, under 10 active;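 active means mean activation of the triplicate above a set limit carried over from the primary screen, none filed active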
Numbers stand for hits. This is a sample that favours compounds with a hit; in the whole collection about 4.8% have one here.

Results for C=CCN1C(=O)[C@H](CC(=O)NCc2ccccc2)[C@@]2(C(=O)OCC)CCCC=C12 ?
hgDAF-12 ag: inactive; ssDAF12 agonist: inactive; SMARCA2 activ: inactive; DAX1 inh-1: inactive; hcDAF12 agonist: inactive

How did Cc1ccnc(Nc2nc(-c3ccccc3)cs2)c1 do in these assays?
hgDAF-12 ag: 15; ssDAF12 agonist: inactive; SMARCA2 activ: inactive; DAX1 inh-1: inactive; DAX1 inh-2: inactive; hcDAF12 agonist: 7.8; LXR ag: inactive; hcDAF12 ag: 5.9; hgDAF12 conf: 15; LXRb DAF12 ctr: inactive

How did Fc1ccc(-c2csc(Nc3ccccn3)n2)cc1 do in these assays?
hgDAF-12 ag: 20; ssDAF12 agonist: 4.3; SMARCA2 activ: inactive; DAX1 inh-1: inactive; DAX1 inh-2: inactive; hcDAF12 agonist: 21; LXR ag: inactive; hcDAF12 ag: 16; hgDAF12 conf: 26; LXRb DAF12 ctr: inactive

Results for Cc1ccc(C(=O)Nc2ncc(C)s2)s1 ?
hgDAF-12 ag: 17; ssDAF12 agonist: inactive; SMARCA2 activ: inactive; DAX1 inh-1: inactive; DAX1 inh-2: inactive; hcDAF12 agonist: 6.8; LXR ag: inactive; hcDAF12 ag: 6.3; hgDAF12 conf: 18; LXRb DAF12 ctr: inactive

How did O=C(Nc1ncc(Cc2ccccc2)s1)c1cccs1 do in these assays?
hgDAF-12 ag: 15; ssDAF12 agonist: inactive; SMARCA2 activ: inactive; DAX1 inh-1: inactive; DAX1 inh-2: inactive; hcDAF12 agonist: 8.4; LXR ag: inactive; hcDAF12 ag: 8.0; hgDAF12 conf: 20; LXRb DAF12 ctr: inactive

Results for O=C(NC(=S)Nc1ccc2c(c1)OCO2)c1ccccc1 ?
hgDAF-12 ag: 14.7; ssDAF12 agonist: inactive; SMARCA2 activ: inactive; DAX1 inh-1: inactive; DAX1 inh-2: inactive; hcDAF12 agonist: 8.7; LXR ag: inactive; hcDAF12 ag: 6.1; hgDAF12 conf: 19.8; LXRb DAF12 ctr: inactive

What do the screens show for `COC(=O)CSc1nc2ccccc2o1`?
hgDAF-12 ag: inactive; ssDAF12 agonist: inactive; SMARCA2 activ: inactive; DAX1 inh-1: inactive; DAX1 inh-2: inactive; hcDAF12 agonist: inactive

Results for COc1ccc(NC(=S)Nc2cc(C)ccn2)c(OC)c1 ?
hgDAF-12 ag: 14; ssDAF12 agonist: 1.5; SMARCA2 activ: inactive; DAX1 inh-1: inactive; DAX1 inh-2: inactive; hcDAF12 agonist: 14; LXR ag: inactive; hcDAF12 ag: 12; hgDAF12 conf: 19; LXRb DAF12 ctr: inactive

Results for O=C(Nc1ccc2ccccc2c1)c1ccc(Cl)cc1 ?
hgDAF-12 ag: 16; ssDAF12 agonist: 1.7; SMARCA2 activ: inactive; DAX1 inh-1: 3.8; DAX1 inh-2: inactive; hcDAF12 agonist: 6.8; LXR ag: inactive; hcDAF12 ag: 9.4; hgDAF12 conf: 22; LXRb DAF12 ctr: inactive

What do the screens show for `Nc1[nH]n(-c2ccccc2)c(=O)c1N=Nc1ccccc1[N+](=O)[O-]`?
hgDAF-12 ag: inactive; ssDAF12 agonist: inactive; SMARCA2 activ: inactive; DAX1 inh-1: inactive; DAX1 inh-2: inactive; hcDAF12 agonist: inactive

How did Cc1ccc(C2=NN(S(C)(=O)=O)C(c3cccs3)C2)cc1 (stereo unspecified) do in these assays?
hgDAF-12 ag: 14; ssDAF12 agonist: inactive; SMARCA2 activ: inactive; DAX1 inh-1: inactive; DAX1 inh-2: inactive; hcDAF12 agonist: 7.6; LXR ag: inactive; hcDAF12 ag: inactive; hgDAF12 conf: 14; LXRb DAF12 ctr: inactive

Results for CCc1ccc(NC(=O)c2cc(C(C)C)on2)cc1 ?
hgDAF-12 ag: 14.6; ssDAF12 agonist: inactive; SMARCA2 activ: inactive; DAX1 inh-1: inactive; DAX1 inh-2: inactive; hcDAF12 agonist: 7.1; LXR ag: inactive; hcDAF12 ag: 6.0; hgDAF12 conf: 19.2; LXRb DAF12 ctr: inactive

Results for CCCn1c(/C=C/c2ccccc2)nc2ccccc21 ?
hgDAF-12 ag: 11; ssDAF12 agonist: inactive; SMARCA2 activ: inactive; DAX1 inh-1: 3.6; DAX1 inh-2: inactive; hcDAF12 agonist: 6.6; LXR ag: inactive; hcDAF12 ag: 7.9

What do the screens show for `Nc1[nH]c(C(=O)c2ccc(Br)cc2)c(-c2ccncc2)c1C(=O)c1ccccc1`?
hgDAF-12 ag: inactive; ssDAF12 agonist: inactive; SMARCA2 activ: inactive; DAX1 inh-1: inactive; hcDAF12 agonist: inactive

Results for COCc1c(C(=O)N/N=C(/C)c2ccc(OCc3ccccc3)cc2)nnn1-c1nonc1N ?
hgDAF-12 ag: 14; ssDAF12 agonist: inactive; SMARCA2 activ: inactive; DAX1 inh-1: inactive; DAX1 inh-2: inactive; hcDAF12 agonist: 8.5; LXR ag: inactive; hcDAF12 ag: inactive; hgDAF12 conf: inactive; LXRb DAF12 ctr: inactive

How did Cc1ccc(Nc2nc(-c3ccc(F)cc3)cs2)nc1 do in these assays?
hgDAF-12 ag: 14; ssDAF12 agonist: 2.7; SMARCA2 activ: inactive; DAX1 inh-1: inactive; DAX1 inh-2: 6.4; hcDAF12 agonist: 18; LXR ag: inactive; hcDAF12 ag: 11; hgDAF12 conf: 18; LXRb DAF12 ctr: inactive

What do the screens show for `CC(C)(C)CCN1C[C@@H]2C(CNC(=O)c3cc(Cl)cc(Cl)c3)[C@@H]2C1` (stereo partly specified)?
hgDAF-12 ag: inactive; ssDAF12 agonist: inactive; hcDAF12 agonist: inactive

What do the screens show for `O=C1CCC[C@H]2[C@@H](Cc3ccccc3)[C@@H](O)CC[C@]23CCCN13`?
hgDAF-12 ag: inactive; ssDAF12 agonist: inactive; hcDAF12 agonist: inactive

What do the screens show for `CCc1ccc(C2=NN(S(C)(=O)=O)C(c3cccs3)C2)cc1` (stereo unspecified)?
hgDAF-12 ag: 15; ssDAF12 agonist: 2.6; SMARCA2 activ: inactive; DAX1 inh-1: inactive; DAX1 inh-2: inactive; hcDAF12 agonist: 12; LXR ag: inactive; hcDAF12 ag: 6.1; hgDAF12 conf: 23; LXRb DAF12 ctr: inactive

How did O=C(Nc1ccc(F)cc1F)C1CCN(c2nnc(-n3cccc3)s2)CC1 do in these assays?
hgDAF-12 ag: inactive; ssDAF12 agonist: inactive; SMARCA2 activ: inactive; DAX1 inh-1: inactive; hcDAF12 agonist: inactive

What do the screens show for `Cn1c(SCc2ccccc2F)nc2cccnc21`?
hgDAF-12 ag: 14.3; ssDAF12 agonist: inactive; SMARCA2 activ: inactive; DAX1 inh-1: inactive; DAX1 inh-2: inactive; hcDAF12 agonist: 8.0; LXR ag: inactive; hcDAF12 ag: 5.7; hgDAF12 conf: 17.7; LXRb DAF12 ctr: inactive
